Experimental data reported in PubChem BioAssay AID492952 (Southern Research Specialized Biocontainment Screening …, 2010).
About 1,500 (65%) of roughly 2,300 compounds were called active. The set was probably picked from earlier hits. The list shows a part of the results. Results with a measured potency or affinity are listed apart. Unmarked numbers belong to inactive results. How the calls were made is not given here.

Test: replicating M. tuberculosis growth inhibition, dose response, non-replicating M. tuberculosis project, H37Rv (AID 492952);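 further: Mycobacterium tuberculosis grown in culture; growth inhibition read after a week of incubation; 0% = bacteria alone untreated and 100% = bacteria with high antibiotic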
Details: series mostly up to 50 µM; inhibition: at the top concentration

| Structure (SMILES) | inhibition [%] |
| --- | --- |
| CN(C)CCC(=O)N1c2ccccc2Sc2ccc(C(F)(F)F)cc21 | -0.36 |
| Oc1ccc(Br)cc1-c1ccn[nH]1 | 11.7 |
| Cc1ccc(C(C)NC(=O)c2cc3ccccc3oc2=O)cc1C (stereo not drawn) | -6.44 |
| CC(NC(=O)c1cc2ccccc2oc1=O)c1ccccc1 (stereo not drawn) | 2.61 |
| O=C(NC1CCOc2ccccc21)c1ccc(Cl)nc1 (stereo not drawn) | -5.08 |
| CCOc1ccc(NC(=O)COc2ccc3c(c2)OCO3)cc1 | 11 |
| O=C(Nc1ccc([N+](=O)[O-])cc1)c1ccc(Cn2cc([N+](=O)[O-])cn2)cc1 | -2.2 |
| C=CCOc1ccc(CNCCO)cc1OCC | 6.25 |
| CC(C)(C)c1cc(CN2CCN(CCO)CC2)cc(C(C)(C)C)c1O | 2.66 |
| CCn1c(O)c(C(=O)CC2NCCc3ccccc32)c(=O)n(CC)c1=S (stereo not drawn) | 5.15 |
| Cc1ccc2nc(NC(=O)COC(=O)c3ccc(Br)o3)sc2c1 | -1.01 |
| O=C(NNc1nc2ccccc2s1)Nc1ccc(F)cc1 | -2.93 |
| Cc1ccc(CNC(=O)c2cnccn2)cc1 | -4.77 |
| CCN(CC)c1ccc(NC2CC(=O)N(CCc3ccc(OC)cc3)C2=O)cc1 (stereo not drawn) | 6.5 |
| CC(C)(C)c1csc(NC(=O)c2ccccc2O)n1 | 1.64 |
| CCCNC(=O)N1CCC(c2ccc3c(c2)OCO3)CC1 | -0.57 |
| O=C(NCc1ccc2c(c1)OCO2)c1ccc(Cl)s1 | -0.4 |
| Cc1ccc(NC(=O)COc2ccc3c(c2)CCC3)nc1 | 24.1 |
| O=C(CN1CCN(c2ccccc2O)CC1)Nc1ccc2c(c1)CCC2 | 4.17 |
| O=C1C=CC(=O)N1N(c1ccccc1)c1ccccc1 | -5.47 |
| COc1ccc(C(=O)NNC2=C(C(=O)C(F)(F)F)CCC2)cc1 | 3.23 |
| CC1C/C(=N/N2C(=O)CSC2=S)CC(C)(C)C1 (stereo not drawn) | -2.91 |
| Fc1ccc(N2CCN(Cc3nnc(-c4ccccc4)o3)CC2)cc1 | 6.29 |
| O=C1CC(N2CCN(c3ccc(F)cc3)CC2)C(=O)N1Cc1ccccc1 (stereo not drawn) | -0.37 |
| O=C(CN1CCN(c2ccc([N+](=O)[O-])cc2)CC1)Nc1ccccn1 | -1.52 |

| Structure (SMILES) | inhibition [%] |
| --- | --- |
| O=C1CCCC(O)=C1C=Nc1ccc2c(c1)oc1ccccc12 | 20.6 |
| CCOC(=O)c1ccc(N=CC2=C(O)CC(C)(C)CC2=O)cc1 | 10.5 |
| C/C(=N\NC(=O)c1nn(C)cc1Cl)c1ccncc1 | -4.13 |
| O=C(Nc1ccc(Cl)cc1)C1CCCC1 | 1.54 |
| CSc1nc(=S)cc(C)[nH]1 | 5.22 |
| CCOC(=O)Cn1cc(C#N)c2ccccc21 | 14.6 |
| CSc1nnc(Cc2ccc3c(c2)OCO3)o1 | 19.4 |
| CC(C)c1ccc(OCC(=O)NC2=NCCS2)cc1 | -0.2 |
| O=S(=O)(Nc1nccs1)c1ccc(NCc2cc(Br)cc(Br)c2O)cc1 | -4.18 |
| COc1cc(C=O)ccc1OCCOCCOc1ccc(Cl)cc1 | 3.59 |
| Cc1cccnc1NC(=O)C1COc2ccccc2O1 (stereo not drawn) | 3.27 |
| CC(=O)c1cccc(NC(=O)C2COc3ccccc3O2)c1 (stereo not drawn) | 1.76 |
| COc1ccc(NC(=O)C2COc3ccccc3O2)cc1 (stereo not drawn) | 3.23 |
| Cc1ccccc1NC(=O)C1COc2ccccc2O1 (stereo not drawn) | 1.97 |
| CCc1ccccc1NC(=O)C1COc2ccccc2O1 (stereo not drawn) | 7.64 |
| O=C(COC(=O)c1ccccc1)NCc1cccs1 | 6.1 |
| CCN(CC)C(=O)c1sc2nc(-c3ccccc3)ccc2c1N | 8.17 |
| C=CCn1c(O)c(C(C)=Nc2ccc(C(=O)OCC)cc2)c(=O)[nH]c1=O | 6.12 |
| Cc1cc(C)c2c(=O)n(CC(=O)Nc3cccc(Cl)c3C)sc2n1 | 3.34 |
| CC1CCc2c(sc3nc(CSc4ncn[nH]4)[nH]c(=O)c23)C1 (stereo not drawn) | -0.8 |
| Cc1ccc(CC(=O)Nc2ccc(Cl)cn2)cc1 | 0.6 |
| Cc1ccc(NC(=O)CN(C)CC(=O)Nc2ccc(F)c(Cl)c2)cc1 | 6.56 |
| Cc1nc2ccc(NC(=O)COc3cccc(F)c3)cc2s1 | 16.1 |
| COc1ccc(N2C(=O)CC(Sc3nc4ccccc4s3)C2=O)cc1OC (stereo not drawn) | -5.21 |
| N#Cc1cc(N)ccc1-n1cccc1 | 1.99 |

| Structure (SMILES) | inhibition [%] |
| --- | --- |
| CCN1C(=O)CC(N2CCC(c3nc4ccccc4[nH]3)CC2)C1=O (stereo not drawn) | -1.46 |
| CC(C)(C)NCc1cc(Br)ccc1OCc1cccs1 | 11.7 |
| CCCCOC(=O)c1ccc(OC(=O)c2cccnc2)cc1 | 4.1 |
| CC(C)CN1C(=O)/C(=C(/C#N)C(=O)NC2CCCCC2)c2ccccc21 | -4.08 |
| COc1cccc2sc(Nc3nnc(-c4cccs4)o3)nc12 | -0.75 |
| CC1(c2nnc(-c3ccc(F)cc3)o2)CC(c2cccc(Cl)c2)=NO1 (stereo not drawn) | 5.2 |
| CC(C)(C)c1ccc2c(c1)OC(C(=O)N/N=C\c1ccccn1)CO2 (stereo not drawn) | 23.2 |
| CCCOC(=O)c1cc(-c2ccc(C=O)o2)ccc1Cl | 5.73 |
| O=C(COC(=O)CC12CC3CC(CC(C3)C1)C2)Nc1cccnc1Cl | 6.83 |
| O=C(NNC(=O)C12CC3CC(CC(C3)C1)C2)c1cnccn1 | 8.93 |
| O=C(NC(=S)Nn1cnc2c(cnn2-c2ccccc2)c1=O)c1ccccc1 | 0.77 |
| CCC(C)c1ccc(O)c(/C=N/O)c1 (stereo not drawn) | 5.4 |
| CSc1ccccc1C(=O)NCc1ccc(S(N)(=O)=O)cc1 | 12.7 |
| CCOc1cccc2cc(C(=O)NCc3ccccc3)c(=N)oc12 | 6.68 |
| O=C(CCC1CCCCC1)NCc1ccc(F)cc1 | -2.73 |
| C/C(=N\NC(=O)c1ccc(CN2CCc3ccccc3C2)cc1)c1ccccc1O | 0.55 |
| O=C(Cc1ccc(F)cc1)Nc1ccc(Cl)cn1 | -0.35 |
| O=C(c1ccco1)N1CCN(c2ccc(F)cc2)CC1 | 4.57 |
| O=C(NCCC1CCCC1)c1cccs1 | -4.94 |
| CC(=O)N1CCC(=NNC(=O)c2cccs2)CC1 | 2.67 |
| O=C(COC(=O)CC1CCCC1)Nc1ccc(OC(F)F)cc1 | -0.34 |
| O=C(COC(=O)C1CCCCC1)Nc1ccccc1OC(F)F | -25.5 |
| N/C(=N\OC(=O)CC1CCCCC1)c1ccncc1 | 1.58 |
| Cc1ccc(CO/N=C/c2c(O)cc(C)oc2=O)cc1 | 2.02 |
| Cc1ccc(CCC(=O)Nc2ccccc2F)s1 | 18.7 |

| Structure (SMILES) | inhibition [%] |
| --- | --- |
| O=C(Nc1ccccc1F)c1ccc(Br)o1 | -3.44 |
| NC(=O)C1CCN(C2CC(=O)NC2=O)CC1 (stereo not drawn) | -5.72 |
| COc1ccc(OCCSc2nnc(Cc3cccc4ccccc34)n2N)cc1 | -6.56 |
| N/C(=N\OC(=O)c1cccs1)c1ccccc1 | 2.45 |
| CC1(C)CC(=O)C(C2NCCc3ccccc32)=C(O)C1 (stereo not drawn) | 4.03 |
| CCCc1cc(C(=O)Nc2cccc(C(C)=O)c2)no1 | -0.8 |
| O=C(Nc1ccccc1F)c1ccc(CSc2ccccc2)o1 | -1.3 |
| Cc1cc(C(=O)NNc2cc(Cl)ccc2Cl)no1 | 7.55 |
| C[C@@H]1CN=C2N(CCNC(=O)CCC3CCCCC3)[C@H](Cc3ccc(O)cc3)CN21 | 6.51 |
| CC(C)[C@H]1CN=C2N(C[C@H](C)NC(=O)CCC3CCCCC3)[C@H](Cc3ccc(O)cc3)CN21 | 0.35 |
| CCCC(=O)N1CCC(Cc2ccccc2)CC1 | -6.45 |
| O=C(CN1CCC(Cc2ccccc2)CC1)NC(=O)NC1CCCCC1 | 7.51 |
| COc1cc(C=O)ccc1OCCCCOc1ccccc1[N+](=O)[O-] | -2.84 |
| CCc1ccc(C2=C/C(=C/c3cccnc3)C(=O)O2)cc1 | 1.91 |
| C/C(=N\Nc1ccc(Cl)cc1)c1c(O)cc(C)oc1=O | -6.6 |
| CN(C)c1ccc(NC(=O)COC(=O)c2cc(Cl)ccc2[N+](=O)[O-])cc1 | 16.4 |
| O=C(Nc1cccc([N+](=O)[O-])c1)C1COc2ccccc2O1 (stereo not drawn) | -1.31 |
| Cn1cccc1/C=N\NC(=O)C1COc2ccccc2O1 (stereo not drawn) | 2.74 |
| O=C(Nc1ccc([N+](=O)[O-])cc1)C1COc2ccccc2O1 (stereo not drawn) | -1.93 |
| O=C(Nc1cccc(Cl)c1)C1COc2ccccc2O1 (stereo not drawn) | 5.4 |
| CC(C)NC(=O)C1COc2ccccc2O1 (stereo not drawn) | 5.57 |
| O=C(Nc1ccc(Cl)cn1)C1COc2ccccc2O1 (stereo not drawn) | -9.66 |
| COc1ccc2c([N+](=O)[O-])c(N3CCCC3)[nH]c2c1 | 11.5 |
| COc1ccc(NC(=O)COc2ccccc2)cc1Cl | 20 |
| CN(C)S(=O)(=O)Oc1ccc(C(=O)Nc2cccc(C(F)(F)F)c2)cc1 | 0.37 |

| Structure (SMILES) | inhibition [%] |
| --- | --- |
| COC(=O)c1cccc(NC(=O)COc2cccc([N+](=O)[O-])c2)c1 | 3.64 |
| C=C(C)C1Cc2cc3ccc(=O)oc3cc2O1 (stereo not drawn) | -6.72 |
| COCCNC(=O)CC(=O)N/N=C/c1cccc(C(=O)OC)c1 | -0.54 |
| O=C(CCc1c[nH]c2ccccc12)Nc1ncccc1O | 4.85 |
| O=C(COC(=O)CCC(=O)c1ccc(F)cc1)Nc1ccccc1 | -0.44 |
| COc1cccc(NC(=O)COC(=O)Cc2ccc(Br)cc2)c1 | 6.93 |
| CC(=O)c1ccc(NC(=O)C(Cc2ccccc2)n2cccc2)cc1 (stereo not drawn) | 1.69 |
| Cc1cc(C(=O)NNc2ccc(Cl)cc2)no1 | 4.74 |
| COc1ccc(NC(=O)c2cc([N+](=O)[O-])ccc2O)cc1 | 25.4 |
| Cc1ccc(CSCCNC(=O)c2cccc([N+](=O)[O-])c2)cc1 | 26 |
| COc1ccc([C@@]2(O)c3c(ccc(CC=C(C)C)c3O)NC(=O)[C@@H]2OC)cc1 | -7.91 |
| CN1/C(=C\C=N\NC(=O)c2cccnc2)C(C)(C)c2ccccc21 | 17.1 |
| C/C(CC(=O)Nc1ccc(C)c(Cl)c1)=N\NC(=O)c1ccco1 | 1.14 |
| CCc1cccc(OCCCn2ccnc2)c1 | 2.96 |
| O=Cc1ccc(OC2OCCOC2Oc2ccc(C=O)cc2)cc1 (stereo not drawn) | 0.69 |
| O=C(c1ccccc1[N+](=O)[O-])N1N=C(c2ccccc2)CC1(O)C(F)(F)F (stereo not drawn) | -1.38 |
| CC1=NN(C(=O)c2ccc(Cn3nc(C)c(Br)c3C)cc2)C(O)(C(F)(F)F)C1 (stereo not drawn) | -4.33 |
| CC1=NN(C(=O)c2cc(C)nn2C)C(O)(C(F)(F)F)C1 (stereo not drawn) | -3.55 |
| CC1=NN(C(=O)c2ccoc2C)C(O)(C(F)(F)F)C1 (stereo not drawn) | 5.07 |
| Cc1cc(C)cc(NC(=O)COC(=O)CC2CCCC2)c1 | 6.23 |
| O=C(CC1CCCCC1)NCc1ccccc1 | -2.3 |
| Cc1cc(Cl)ccc1NNC(=O)c1cccs1 | 28 |
| CCN1CCN(Cc2cc(C(C)(C)C)c(O)c(C(C)(C)C)c2)CC1 | -3.19 |
